What all share (assay): NCI-60 one-dose screen, 48 h (100 = growth as untreated, 0 = no growth, -100 = all killed)
What all share (conditions): 10 µM unless noted

In test [1] the test system is NCI-H23 lung.
Test [2] deals with NCI-H322M lung.
Test [3] has as its system HOP-62 NSCLC.
In test [4] the test system is NCI-H460 lung.
For test [5], the system named is HOP-92 NSCLC.
Test [6] relates to NCI-H522 lung.
Test [7] relates to A549/ATCC NSCLC.
Test [8] concerns 786-0 renal.
The test system of test [9] is COLO 205 colon.
Test [10] deals with DU-145 prostate.
Test [11] concerns K-562 leukemia.
Test [12] relates to MALME-3M melanoma.
In test [13] the test system is MDA-MB-231 breast.
In test [14] the test system is RXF 393 renal.
Test [15] deals with SF-268 CNS.
Test [16] has as its system SF-295 CNS.
Test [17] has as its system SF-539 CNS.
Test [18] deals with UACC-257 melanoma.
The test system of test [19] is M14 melanoma.
The subject of test [20] is HCT-15 colon.

This is part of a sample that, as a whole, favours compounds with a hit. Of some 83,000 tested, about 20% had one in any assay.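 Testing used 96-well plates and a 48-hour single-concentration exposure. Example: -40 means 40% of the starting cells died.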 A number with no mark means an inactive call. The source made the active and inactive calls. How the source made its calls: active means growth percent below 10; inactive means the rest.

Take `O=Cc1cc2ccccc2nc1Nc1nccs1`: the growth in [1] is 52.4%; in test [2] it was 91.8%; in [3], 62.2%; in test [4], 61.8%; in [5], 81%; in test [6], 83.1%. In addition, the growth in [7] was 96.9%; in test [8], 69%; in test [9] it was 69.7%; in test [10], 80.3%; in test [11], 109%; in test [12] it was 73.1%. Moreover, the growth in test [13] is 68.6%; in test [14], 53.2%; in [15] it was 54.8%; in test [16], 92.9%; in test [17], 87.3%; in [18], 102%. In addition, the growth was 101% in [19] and 46.4% in test [20].

On to `O=C(c1nc2ccccc2[nH]1)C1C(c2ccc([N+](=O)[O-])cc2)C2CC3CCCCC3N2[C@@]12C(=O)Nc1cc(Cl)ccc12` (stereo not given in full), for which the growth in test [1] is 26.2%; in test [2], 47.6%; in test [3], 41.3%; in test [4], 11.2%; in [5], 20.1%; in test [6], 34.7%. The growth in test [7] was 18.5%; in test [8], 38.5%; in test [9], 22.2%; in test [10], 51.3%; in test [11], 12.2%; in test [12], 15%. In addition, the growth is 26.6% in test [13]; 14.7% in [14]; 41.3% in [15]; 16.5% in test [16]; 40.4% in test [17]; 25.7% in test [18]. For the same compound, the growth in [19] was 21.2%; in test [20], 11%.

`COc1ccc(/C=C/C(=O)c2ccc3cc(OC)c(OC)cc3c2)cc1OC`: the growth in [1] is 51.7%; in test [2], 56%; in test [3], 36%; in [4] it was 40.7%; in test [5], 51.4%; in test [6] it was 31.9%. In addition, the growth in [7] was 19.5%; in test [8] it was 42.9%; in test [9], 25.9%; in [10] it was 46.7%; in [11], 8.48% (active); in [12] it was 90.6%. Further, the growth is 101% in [13]; 84.2% in [14]; 70.7% in test [15]; 70.8% in test [16]; 23.5% in test [17]; 70.2% in [18]. The growth in test [19] was 64.2%; in [20] it was 27.5%.

For `Oc1[nH]c2ccccc2c1N=Nc1nnc2n1N=C(c1ccccc1)CS2`, the growth in [1] is 70%; in test [2], 104%; in test [3], 46.1%; in [4] it was 83.3%; in [5] it was 64.7%; in test [6], 43.6%. Moreover, the growth in [7] was 69.1%; in test [8], 82%; in test [9] it was 105%; in test [10], 84.1%; in [11] it was 77.7%; in [12], 103%. The growth was 88.6% in test [13]; 82.4% in [14]; 69.1% in test [15]; 99.9% in test [16]; 82.6% in test [17]; 79.6% in test [18]. Moreover, the growth was 99.1% in test [19] and 105% in [20].

On to `O=C(Nc1ccc(N2CCNCC2)cc1)c1[nH]ncc1Nc1cc(C2CC2)ncn1`, for which the growth in [1] was 44.3%; in test [2] it was 37.6%; in [3], 66.4%; in test [4] it was 38.9%; in test [5], 78.1%; in test [6], 25.2%. The growth in [7] was 33.2%; in [8], 56.7%; in test [9] it was 24%; in [10] it was 70.6%; in [11], 24.2%; in test [12], 61.5%. Further, the growth in [13] was 81.1%; in test [14], 46.5%; in test [15], 60%; in test [16], 76.9%; in test [17], 46.1%; in [18], 75.9%. Also, the growth in test [19] was 45.3%; in [20], 35.6%.

Consider `O=C1N=c2ccccc2=C1c1sc(=Nc2ccccc2)n(Nc2ccccc2)c1O`, for which the growth in [1] is 102%; in [2] it was 107%; in test [3], 100%; in [4], 101%; in test [5] it was 102%; in test [6], 90.9%. Moreover, the growth in test [7] is 108%; in [8] it was 101%; in test [9], 116%; in [10] it was 115%; in [11], 94.4%; in test [12], 108%. In addition, the growth was 95.1% in test [13]; 107% in test [14]; 99.5% in test [15]; 102% in test [16]; 104% in [17]; 106% in test [18]. Besides, the figures for the growth in [19] and in test [20] were 99.7% and 102%, respectively.

On to `CC(=O)c1ccc(Cc2ccc(C(C)=O)s2)s1`, for which the growth is 103% in [1]; 92.1% in test [2]; 104% in [3]; 94.3% in test [4]; 102% in [5]; 95.8% in test [6]. Further, the growth in test [7] is 105%; in test [8], 102%; in test [9] it was 119%; in test [10], 113%; in test [11] it was 94.1%; in test [12] it was 106%. Further, the growth in test [13] was 99.8%; in [14], 104%; in test [15], 101%; in test [16], 114%; in [17], 94.1%; in test [18] it was 111%. The growth in test [19] was 107%; in test [20], 99%.

Values taken from PubChem BioAssay (NCI).
